# The sample as a whole holds a higher share of hits than the screen did.
# PKM2 inhibitor = blocks activity of human pyruvate kinase M2; Potency, µM (doses to about 57.5 µM), inactives show at the top dose activity change, negative = inhibition, usual class: inhibitors; actives 0.058% (n = 260,000); purified PKM2, ATP generation, Kinase-Glo luminescence; AID 1634; P14618; active = well fitted inhibition curve with a large enough effect; note: nearly all actives have a fitted effect of over 60% in size
# Target sequence (P14618 whole entry, looked up): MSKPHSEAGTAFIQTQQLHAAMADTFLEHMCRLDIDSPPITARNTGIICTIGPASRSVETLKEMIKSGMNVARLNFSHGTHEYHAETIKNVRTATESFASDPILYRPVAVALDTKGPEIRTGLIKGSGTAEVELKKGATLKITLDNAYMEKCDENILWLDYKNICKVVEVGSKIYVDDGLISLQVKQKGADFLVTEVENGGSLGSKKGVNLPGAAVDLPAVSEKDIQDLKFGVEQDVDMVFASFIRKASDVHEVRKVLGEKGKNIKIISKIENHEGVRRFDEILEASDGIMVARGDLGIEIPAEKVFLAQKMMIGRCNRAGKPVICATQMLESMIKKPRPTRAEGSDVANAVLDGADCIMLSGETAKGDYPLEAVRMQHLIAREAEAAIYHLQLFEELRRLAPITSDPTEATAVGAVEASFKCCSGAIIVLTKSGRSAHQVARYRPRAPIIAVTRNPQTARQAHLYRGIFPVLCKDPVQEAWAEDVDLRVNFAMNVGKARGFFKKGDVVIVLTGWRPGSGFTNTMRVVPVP
#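 Coupled luciferase luminescence (Kinase-Glo) detects ATP generated from 0.1 mM ADP and 0.5 mM PEP in imidazole buffer pH 7.2 with KCl, MgCl2; 1 h at room temperature. Enzyme at intermediate activity; normalized to uninhibited and no-enzyme controls.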
# * marks the source's active call; other numbers are inactive results. Potency is the fitted concentration of half-maximal effect.
SMILES,PKM2 inhibitor
COc1ccc(/C=C/C(=O)NCCNC(=O)c2ccccc2)cc1OC,38%
Cn1c(=O)n(C)c2cc(S(=O)(=O)Nc3cc(Cl)ccc3O)ccc21,92%
Cc1cc(C)cc(NS(=O)(=O)c2ccc3oc(=O)ccc3c2)c1,56%
COc1cccc(NC(=O)CSc2nc3c(c(=O)n2C)SC(C)C3)c1 (configuration not stated),32%
CCCNc1nc(Cl)nc(NCc2cccnc2)n1,30%
COCCCNC(=S)N/N=C/c1ccc(O)cc1,32%
COc1ccc(/C=C/C(=O)c2ccccn2)cc1,16µM*
CCOC(=O)C1=C(Cc2ccc(C)cc2)C(=O)c2ccccc2C1=O,40%
Cc1ccc2nc(-c3ccccc3)cn2c1,14µM*
COc1ccc(-c2ncccc2OC(=O)C23CC4CC(CC(C4)C2)C3)cc1OC,34%
O=C(NCc1ccc2c(c1)OCO2)c1ccc(C2SCC(=O)N2Cc2ccco2)cc1 (configuration not stated),54%
O=C(/C=C\c1ccc(-c2ccccc2)o1)c1ccccc1,35%
COc1cc(/C=C/C(=O)CC(=O)/C=C/c2ccc(O)c(OC)c2)ccc1O,30%
COc1ccc(S(=O)(=O)N2CCC(Nc3ccccc3Cl)CC2)cc1,37%
O=S(=O)(c1cccs1)N1CN(C2CCCCC2)c2nc3ccccc3nc21,-1%
O=S(=O)(c1ccccc1)c1nc(NCc2cccnc2)sc1Cl,33%
Cc1ccc(C(=O)O/N=C(\N)c2ccccn2)c(C)c1,7.9µM*
O=C(O)/C=C/C(=O)Nc1ccccc1SC(F)(F)F,52%
Cn1c(=O)c(C(=O)COC(=O)c2cc(-c3ccco3)nc3ccccc23)c(N)n(CC2CC2)c1=O,48%
CS(=O)(=O)c1sc(C#N)c2c1C(=O)CC(c1ccccc1)C2 (configuration not stated),35%
COc1ccc(C(=O)NNC(=O)c2ccccn2)cc1,3.5µM*
CCN1C(=O)N/C(=C/c2ccc(C)o2)C1=O,40%
Cc1ccc(-c2cc3c(nn2)-c2ccccc2C3=O)cc1,13µM*
Cc1ccc(C2CC(c3ccccc3)=NN2C(=S)Nc2ccccc2)o1 (configuration not stated),36%
COc1ccc(-n2c(SCC(=O)O)nnc2-c2ccc(NC(=O)c3ccccc3)cc2)cc1,40%
SMILES,PKM2 inhibitor
Nc1nc(-c2ccccc2)cn1N,78%
COc1ccc(N2C(=O)CC(Sc3nnc(-c4ccccc4F)n3C)C2=O)cc1 (configuration not stated),50%
Cc1nonc1CC(=O)N1CCCC(C(=O)c2ccc(Cl)cc2)C1 (configuration not stated),131%
Cc1cc(NC(=O)CSc2nc3c(cc2C#N)CCC3)no1,82%
c1c2c(cc3sc(N4CCOCC4)nc13)OCCO2,14µM*
CCOc1ccccc1NC(=S)N1CCN(c2ccccc2F)CC1,-23%
N/C(=N\OC(=O)c1ccc(Cl)cc1)c1ccccn1,7.1µM*
Cc1ccc(/C=C2/NC(=O)N(c3ccccc3)C2=O)o1,56%
CCCCN(CC)CCCNC(=O)CN1C(=O)CSc2ccc(S(=O)(=O)N3CCOCC3)cc21,38%
C=CCNC(=O)/C(C#N)=C/c1ccc(OS(=O)(=O)c2ccc(C)cc2)c(OC)c1,37%
Cc1ccc(CNC(=O)CCS(=O)(=O)c2cc(Br)cc3c2N(C(=O)C2CC2)CC3)o1,135%
CC(=O)CCc1c(C)nc2ccc(C)cc2c1Cl,78%
CCCCc1ccc(/C=C2\C(=O)c3ccccc3C(O)=C2C(=O)OCC)cc1,45%
O=c1c2cc(Cl)ccc2[nH]c(=S)n1Cc1cccs1,28%
CN(c1ccc(F)cc1)S(=O)(=O)c1ccc(Cl)c(C(=O)OCC(=O)NCc2ccco2)c1,42%
Cc1occc1C(=O)N/N=C/c1ccc(N(C)C)cc1,14µM*
CCOc1cc(S(=O)(=O)n2nc(C)cc2C)ccc1Br,74%
Cc1ccc(-n2nnc(-c3nccn3C)n2)cc1,16µM*
COc1ccc(CNC(=O)c2c(C)nc3ccccn23)cc1,43%
O=C(OCc1ccc(Cl)cc1Cl)c1cccnc1Cl,44%
COc1ccc(S(=O)(=O)N(C(C)=O)c2ccc(OC(C)=O)c3ccccc23)cc1[N+](=O)[O-],38%
COc1ccc(N2Cc3ccccc3C2=O)cc1,14µM*
Cc1ccc(C=C2C(=O)c3ccccc3C2=O)o1,14µM*
CC(=O)c1ccc(S(=O)(=O)Nc2ccc(-c3cn4c(n3)SCC4)cc2)cc1,43%
S=C(NC1CCCC1)N1CCN(C/C=C/c2ccccc2)CC1,0%
SMILES,PKM2 inhibitor
CCNC(=S)SCCOc1ccccc1C,16%
O=C(CCC(=O)N1CCOc2ccc(Cl)cc21)NCCN1CCOCC1,31%
N#CCc1nn2c3c(cnc2c1C#N)C(=O)CCC3,54%
Cc1cc(-c2nnc(SCC(=O)Nc3nccs3)o2)no1,90%
Nc1ccccc1N=Cc1ccc(-c2cccc(Cl)c2)o1,78%
NC(=O)c1ccccc1N/C=C/C(=O)c1ccccc1,11µM*
CS(=O)(=O)N1CCN(c2ccc([N+](=O)[O-])c(NCc3cccnc3)c2)CC1,87%
COC(=O)CCCCCCCC(=O)Nc1nnc(C(F)(F)F)s1,32%
